A549 tox: Nrf2 qHTS screen for inhibitors: counterscreen for cytotoxicity. A549 ARE-Fluc cells, CellTiter-Fluor viability, 18-24 h. Potency, µM (highest dose often 46 µM), for inactives: at the top dose activity change, negative = cytotoxicity, usual class: inhibitors. 390,000 compounds, 0.16% hits; note: % is set by controls: 0 for no effect and ±100 for the full control effect
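A549 ARE_Fluc cells in 5% FBS OPTI-MEM were exposed to compounds in concentration-response for 18-24 h at 37 deg C. Viability was read by CellTiter-Fluor fluorescence (Ex 405/Em 525) after 30 min, before the luciferase read.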
TrxR1 inh: qHTS Assay for Inhibitors of Mammalian Selenoprotein Thioredoxin Reductase 1 (TrxR1): qHTS; Thioredoxin reductase 1, cytoplasmic (Rattus norvegicus), O89049; recombinant rTrxR1, NADPH fluorescence consumption, selenite substrate; Potency, µM (series often up to 114 µM), inactives show at the highest dose activity change, negative = inhibition, most hits filed as inhibitors; 390,000 compounds, 1% hits; AID 588453, 2011; note: % is set by controls: 0 for no effect and ±100 for the full control effect; nearly all actives have a fitted effect of over 65% in size
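Rat TrxR1 (90 nM in the dispensed reagent) was pre-reduced with 400 uM NADPH for 5 min at room temperature, then incubated with compound for 15 min. After 400 uM selenite was added, NADPH fluorescence (Ex 340/Em 450 nm) was followed for 8 min.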
Mito fusion act: qHTS Assay for Small Molecule Inhibitors of Mitochondrial Division or Activators of Mitochondrial Fusion; S. cerevisiae fusion-defective mutant growth rescue, CellTiterGlo 48 h; Potency, µM (highest dose often 46.1 µM), without a hit: top-dose growth rescue (activation), actives largely listed as activators; 320,000 compounds, 0.23% hits; AID 485298, 2010; note: % of control where 0% means no effect; nearly all actives have a fitted effect of over 45% in size
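Compounds are tested for their ability to restore growth of mitochondrial fusion-defective yeast strains at non-permissive 37C in YPEG medium over 48 hours. Viability is quantified by luciferase luminescence.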
Nrf2 inh: Nrf2 qHTS screen for inhibitors; AID 504444, 2011; 360,000 compounds, 2.1% hits; A549 ARE-Fluc reporter, luciferase luminescence, 18-24 h; Potency, µM (series often up to 46 µM), for inactives: at the top dose activity change, negative = inhibition, actives largely listed as inhibitors; note: % is set by controls: 0 for no effect and ±100 for the full control effect; nearly all actives have a fitted effect of over 60% in size
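Two sequential reads on A549 ARE_Fluc cells exposed to compound for 18-24 h: a CellTiter-Fluor fluorescence read for viability, then a luciferase luminescence read for Nrf2/ARE activity.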
IDH1 R132H inh: qHTS for Inhibitors of mutant isocitrate dehydrogenase 1 (IDH1): qHTS; Potency, µM (highest dose often 76.6 µM), without a hit: top-dose activity change, negative = inhibition, usual class: inhibitors; IDH1-R132H enzyme, NADPH consumption, diaphorase/resazurin fluorescence; 390,000 compounds, 0.093% hits; AID 602179, 2012; note: % is set by controls: 0 for no effect and ±100 for the full control effect; nearly all actives have a fitted effect of over 65% in size
Target sequence (O75874 whole entry R132H, stated change not applied): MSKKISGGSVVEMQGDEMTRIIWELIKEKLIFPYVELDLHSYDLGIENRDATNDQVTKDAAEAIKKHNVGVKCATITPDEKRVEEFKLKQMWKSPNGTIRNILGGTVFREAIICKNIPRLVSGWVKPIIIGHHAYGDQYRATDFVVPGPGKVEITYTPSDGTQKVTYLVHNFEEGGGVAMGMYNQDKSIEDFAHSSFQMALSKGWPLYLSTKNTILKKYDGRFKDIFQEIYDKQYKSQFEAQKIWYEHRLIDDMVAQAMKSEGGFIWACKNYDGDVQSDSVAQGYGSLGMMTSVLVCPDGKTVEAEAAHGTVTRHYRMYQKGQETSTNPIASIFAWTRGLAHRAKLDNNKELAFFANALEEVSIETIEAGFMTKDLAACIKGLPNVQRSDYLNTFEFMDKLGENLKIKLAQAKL
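IDH1-R132H (0.5 ug/mL) preincubated 30 min with compound, then NADPH (0.016 mM) and alpha-KG (2 mM) added; 80 min at RT, pH 7.5. Remaining NADPH coupled via diaphorase/resazurin to fluorescence (540/590 nm); concentration-response curves normalized to no-enzyme control.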
TrxR1 substrate: qHTS Assay for Substrates of Mammalian Selenoprotein Thioredoxin Reductase 1 (TrxR1): qHTS; Thioredoxin reductase 1, cytoplasmic (Rattus norvegicus), O89049; purified TrxR1 substrate turnover, NADPH consumption readout; Potency, µM (highest dose often 114 µM), without a hit: at the highest dose activity change, negative = substrate turnover; AID 588456, 2011; 390,000 compounds, 0.01% hits; note: % is set by controls: 0 for no effect and ±100 for the full control effect; nearly all actives have a fitted effect of over 50% in size
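Rat TrxR1, dispensed at 90 nM, was prereduced with 400 uM NADPH (final) for 5 min at ~22 deg C, then incubated with compound 15 min before 400 uM selenite. A first-read NADPH fluorescence drop versus no-compound background flagged substrates.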
Numbers without * were called inactive; ? = inconclusive; / = no result shown; [ ] = dose if it differs, or a comment. The list is not random: actives were taken first. Their share in the collection is about 3.1%. Calls come from the whole dose curve; as a rule, active = well fitted curve in the direction sought with a large enough effect; inconclusive = small, poorly fitted or top-dose-only effect, or another doubt; inactive = no such curve, though single readings can be large; an effect the other way counts as inactive or inconclusive. Potency is the fitted concentration of half-maximal effect.

SMILES | A549 tox | TrxR1 inh | Mito fusion act | Nrf2 inh | IDH1 R132H inh | TrxR1 substrate
CCCn1cc(S(=O)(=O)c2ccccc2)c(=O)c2cc(F)c(N3CCCCC3)cc21 | -12.0% | 8.3% | / | -22.7% | -3.5% | 4.1%
CCOC(=O)c1ccc(NC(=O)CSc2nc3ncc(Br)c(C)c3[nH]2)cc1 | 0.0% | 15.5%[57.1 µM] | / | / | -3.6% | -6.1%[57.1 µM]
CCN(CC)CCNC(=O)C1c2cc(OC)c(OC)cc2C(=O)N2CCc3ccccc3C12 (stereo unspecified) | 2.2% | 35.5µM* | -1.8% | -7.4% | 6.8% | 1.9%
Cc1cccc(Cc2c(C)nc3nc(SCc4ccccc4F)nn3c2C)c1 | -2.7% | 17.3%[57.1 µM] | / | / | 13.9% | 4.7%[57.1 µM]
Nc1ccc(-c2nc3ncccc3o2)c(O)c1 | -5.8% | 89.1µM* | 22.8% | 3.0% | 0.0% | 213.4%
CCOc1ccc(NC(=O)CCc2c(C)nc3cc(-c4ccc(Cl)cc4)nn3c2C)cc1 | -7.7% | 29.2% | / | ? | 13.8% | 8.3%
CCOc1ccccc1NC(=O)c1nc(S(=O)(=O)Cc2ccccc2)ncc1Cl | 0.8% | 7.94µM* | -21.2% | -4.4% | -3.0% | -3.6%
CC12C=CC3(CN(Cc4ccccc4)C(=O)C3C1C(=O)NCc1ccco1)O2 (stereo unspecified) | 3.4% | 56.2µM* | 2.9% | / | 4.3% | 7.5%
Cc1ccc(CNC(=O)c2cnn(-c3ccc(F)cc3F)c2C2CCN(C(=O)OC(C)(C)C)CC2)cc1 | ? | -1.6% | / | 16.4µM* | 0.0% | -8.6%
CN1c2ccccc2C(C)(C)C12CC(c1ccc(Cl)c(S(=O)(=O)N3CCCC3)c1)=NO2 (stereo unspecified) | / | / | -8.2% | / | / | /
CN1CCCc2cc(/C=C/c3ccnc4ccccc34)ccc21 | / | -15.8% | / | / | / | -1.4%
Cc1nc(-c2cccc(NC(=O)c3cccs3)c2)cs1 | -12.4% | 8.4% | 9.8% | -13.4% | 7.5% | -2.7%
CCCCCCC(=O)N(O)C1CC(=O)N(c2ccc(F)cc2)C1=O (stereo unspecified) | 0.9% | 3.55µM* | -1.2% | 4.1% | 1.2% | 11.7%[57.1 µM]
CC(=O)N1c2ccc(S(=O)(=O)N3CCC(C(=O)Nc4cccc(C)c4C)CC3)cc2CC1C (stereo unspecified) | -4.4% | 22.1% | 1.0% | -31.0% | -4.2% | 4.9%
CCN(CC)c1ccc(CNCCCSc2nnnn2C)cc1 | -0.8% | 6.9% | / | 17.7% | -7.2% | -4.3%
COC(=O)C1=C[C@@H](C(=O)OC)[C@@H]2C3=C(C(=O)C2(C)C)[C@H](c2ccccc2)[C@@H]2C(=O)N(c4ccccc4)C(=O)[C@@H]2[C@@H]3C1 | -3.8% | -21.7% | / | 6.3% | / | -0.7%
CN(C)c1ccc(N=Cc2ccncc2)cc1 | / | ? | / | / | / | 4.5%[0.0914 µM]
COc1ccccc1CC(=O)Nc1nc(-c2ccc(F)c(F)c2)cs1 | -4.0% | 5.4% | 0.5% | 23.1µM* | 4.1% | -3.9%
Cn1c2cc(C=O)sc2c2cnn(Cc3ccccc3F)c(=O)c21 | -2.7% | / | / | 20.3% | / | /
Cc1ccc(CNC(=O)CCCc2nnc3n(CC(C)C)c(=O)c4sccc4n23)cc1 | -2.8% | 37.5% | / | 1.7% | 36.8% | 12.1%
Cc1c(C(=O)N(Cc2ccc(N(C)C)cc2)CC2CCCO2)oc2ccc(Cl)cc12 (stereo unspecified) | -21.8% | 1.0% | / | ? | -1.0% | 1.5%
O=C(O)CSc1nc2ccccc2n1-c1ccccc1 | ? | 13.5%[57.1 µM] | -2.1% | -19.0% | -4.3% | 7.6%[57.1 µM]
COc1ccc(NC(=O)CCSc2ccc(C)cc2)cc1S(=O)(=O)Nc1ccccc1Cl | 2.0% | -9.0% | -0.1% | 23.1µM* | -0.9% | -13.1%
Cc1sc2ncn(CC(=O)Nc3cccc(C(F)(F)F)c3)c(=O)c2c1S(=O)(=O)N1CCC(C)CC1 | 8.1% | 21.8% | / | -6.3%[9.27 µM] | 3.3% | 4.1%[2.29 µM]
CC(=O)N1CCCc2cc(S(=O)(=O)NCc3ccccc3Cl)ccc21 | 10.2% | 10.5%[57.1 µM] | / | / | 0.0% | 6.1%[57.1 µM]
SMILES | A549 tox | TrxR1 inh | Mito fusion act | Nrf2 inh | IDH1 R132H inh | TrxR1 substrate
O=C(COC(=O)c1cc([N+](=O)[O-])ccc1Cl)NC1CCCC1 | 0.2% | ? | -9.2% | -11.5% | 5.3% | -8.3%
Cc1sc2ccccc2[n+]1CCc1ccccc1 | / | 9.9% | / | / | / | -2.5%
O=C(c1cc2nc(-c3cccs3)cc(C(F)(F)F)n2n1)N1CCCc2ccccc21 | -17.2% | 11.8% | -8.3% | 18.4µM* | 2.1% | 3.4%
Cc1cc(Cl)ccc1OC(C)C(=O)N1CCCN(C(=O)C(C)Oc2ccc(Cl)cc2C)CC1 (stereo unspecified) | ? | 0.3%[57.1 µM] | ? | 16.4µM* | -2.1% | -12.9%[57.1 µM]
CN(C)c1ccc(-c2nnc(SCC(=O)NCc3ccco3)n2C)cc1 | / | -19.5% | / | / | / | -9.0%
CCCCC#Cc1cncc(C(=O)NN)c1 | 3.3% | -8.3% | 17.6% | 18.4µM* | -4.5% | -3.5%
COc1ccc(C(=O)/C=C/C(=O)N(CC(=O)NC2CCCCC2)Cc2ccc(F)cc2)c(O)c1 | 1.4% | 3.98µM* | -0.7% | -9.0% | 4.6% | 7.3%
Cc1ccc(-c2nn(-c3ccccc3)cc2C=C2C(=O)CC(C)(C)CC2=O)cc1 | -0.6% | 22.4µM* | -4.5% | ? | -1.7% | -6.8%
COc1ccc(NS(=O)(=O)c2ccc(-c3cnc(C4CC4)o3)cc2)cc1Cl | ? | 9.4%[57.1 µM] | / | / | 7.1% | -2.8%[57.1 µM]
O=c1cc(/C=C/c2cccs2)[nH]c2ccccc12 | -14.1% | -16.0% | 1.0% | 13µM* | 6.6% | -2.0%
CC1CC(C)CN(S(=O)(=O)c2ccc(C(=O)Nc3nnc(-c4cccs4)o3)cc2)C1 (stereo unspecified) | ? | -2.8% | 4.2% | 5.01µM* | -8.2% | -4.3%

Screening results deposited in PubChem BioAssay by National Center for Advancing Translational Sciences (NCATS).
